Assay results from the supplement of paper PMC6555819.

Assays:
Assay in all cases: PBM binding z-score (relative to random genomic background probes); higher = stronger binding; sequences stand for … in GC…GCGATTGACAGCGTAGAATGAAGG
[1] = system: FXR:RXRa (NR concentration 270 nM, RXRa partner concentration 90 nM)
Outline: (§1)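 Random background probes are the reference for binding z-scores. These scores derive from regression-normalized fluorescence on custom Agilent 4×180K protein-binding microarrays incubated 1 h with ligand-free nuclear receptor dimers. Binding was detected with antibodies against each partner (one per run).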

[2] = system: LXRa:RXRa (NR concentration 270 nM, RXRa partner concentration 90 nM)
Outline: as §1

[3] = system: LXRa homodimer (NR concentration 270 nM)
Outline: as §1

[4] = system: LXRb:RXRa (NR concentration 270 nM, RXRa partner concentration 90 nM)
Outline: as §1

[5] = system: LXRb homodimer (NR concentration 270 nM)
Outline: as §1

[6] = system: PPARa:RXRa (NR concentration 270 nM, RXRa partner concentration 90 nM)
Outline: as §1

[7] = system: PPARg:RXRa (NR concentration 180 nM, RXRa partner concentration 90 nM)
Outline: as §1

[8] = system: PPARg:RXRa 270nM:90nM, anti-RXR (NR concentration 270 nM, RXRa partner concentration 90 nM)
Outline: as §1

[9] = system: PPARg:RXRa 30nM:10nM, anti-RXR (NR concentration 30 nM, RXRa partner concentration 10 nM)
Outline: as §1

[10] = system: PPARg:RXRa 90nM:30nM, anti-RXR (NR concentration 90 nM, RXRa partner concentration 30 nM)
Outline: as §1

Row | Sequence | PBM binding z-score [1] | PBM binding z-score [2] | PBM binding z-score [3] | PBM binding z-score [4] | PBM binding z-score [5] | PBM binding z-score [6] | PBM binding z-score [7] | PBM binding z-score [8] | PBM binding z-score [9] | PBM binding z-score [10]
1 | ACTAGCAGGCCAAGTTTGGGTCGCTCAAACAAAG | -0.398 | -0.635 | -0.922 | -0.551 | -0.759 | -0.185 | -0.746 | -0.638 | -1.08 | -1.15
2 | TAGCCTAGGTCATTCAGGGGACAGTATAGAAAGC | 4.83 | 4.05 | 1.41 | 3.39 | 1.57 | 3.96 | 2.88 | 2.81 | 0.785 | 1.62
3 | TCAGACAGGTGAAGGTAACGCAGGTACGCAGTCG | 0.226 | 0.481 | -0.607 | 0.397 | -0.402 | 1.16 | 0.779 | 1.98 | 3.58 | 2.71
4 | TTATATAGGTAAACAGGTGAAAGTCCGTAAGTTA | 0.62 | 0.679 | 0.481 | 0.738 | 0.246 | 3.31 | 5.61 | 4.75 | 2.93 | 4.41
5 | ACTAGCAGACCAAGGGTCACTCAAGATTAGTCCG | 2.1 | 2.89 | 0.341 | 2.8 | -0.191 | 3.74 | 4.94 | 5.53 | 3.15 | 5.96
6 | ACTATTAGTTGAGACGAGGGCAAACGATAGGTTG | 0.392 | 0.212 | 0.35 | 0.169 | 0.32 | 0.382 | 0.773 | 0.206 | 0.117 | 0.161
7 | GATACAGGGTCAAGACCAGAGTACGCGTATTGAT | 6.27 | 3.79 | 0.0908 | 3.63 | 0.0748 | 5.37 | 5.25 | 4.91 | 1.75 | 3.56
8 | GTGACTGGGGCAAAGCAGGTTACCATAAGGTTGG | 0.845 | 0.956 | 0.27 | 0.924 | -0.272 | 2.5 | 2.32 | 2.83 | 0.397 | 1.36
9 | CCTACTGGGCCATAAGGTCATTGATATCAACGTT | 3.03 | 3.09 | 1.89 | 3.17 | 0.0476 | 4.14 | 4.49 | 4.98 | 3.38 | 4.64
10 | AAATGTAGGTTATCGGGTCATTCAGTTTGCGCAT | 3.38 | 3.09 | 1.81 | 2.9 | 0.806 | 5.21 | 7.59 | 6.43 | 4.76 | 6.15
11 | GCAGACAGGTAAAACGCAGGTAACTCAGGGTGGC | -0.253 | -0.37 | -0.412 | -0.448 | -0.917 | -0.183 | 0.515 | -0.433 | -0.834 | -0.835
12 | ATCGAAAGGTCGTGAGGTGAGTAGACAGAAAGGC | 5.21 | 4.15 | 0.0462 | 2.98 | 0.701 | 4.93 | 3.83 | 4.25 | 1.29 | 3.08
13 | ATATGTAGGTTATCGGGTCTTTCAGTTTGCGCAT | 0.832 | 1.52 | 1.05 | 1.64 | 1.21 | 3.2 | 5.24 | 4.68 | 2.04 | 3.97
14 | CCTAGTAGGCCAGGGTCACTCAAGCATTTCGCTT | 1.96 | 1.56 | -0.322 | 2.01 | -0.98 | 3.69 | 3.5 | 4.07 | 1.36 | 3.22
15 | ATATGTAGTTTACATCCGGGTCATTCAGGCTATG | 1.49 | 2.34 | 1.08 | 2.31 | 1.04 | 2.59 | 1.19 | 1.19 | 0.609 | 1.53
16 | AGTACAGGGTCACTAGGCCAGAGTAGGTACGAAT | 5.64 | 3.74 | -0.159 | 3.25 | 0.166 | 5.73 | 7.54 | 6.4 | 2.95 | 5.23
17 | TCATATAGGTAAAAGGTGAATGTCGGTGTGGTAA | 1.81 | 1.79 | 0.481 | 1.93 | 0.156 | 5.2 | 8.83 | 8.55 | 8.35 | 9.06
18 | TCTTGTAGATCTACAGGAGGTTAAGAAAGATCGA | -0.0507 | 1.18 | 0.0906 | 1.05 | -0.353 | 1.13 | 0.0555 | 1.06 | 2.09 | 1.48
19 | ATATGTAGGTTATCGGGTCATTAAGTTTGCGCAT | 3 | 2.85 | 1.77 | 2.95 | 1.02 | 5 | 7.09 | 6.08 | 3.81 | 5.71

Row | Sequence | PBM binding z-score [1] | PBM binding z-score [2] | PBM binding z-score [3] | PBM binding z-score [4] | PBM binding z-score [5] | PBM binding z-score [6] | PBM binding z-score [7] | PBM binding z-score [8] | PBM binding z-score [9] | PBM binding z-score [10]
20 | ACTATTTGTTGACTTAGGGCAACCGATACGACGC | 0.226 | 0.188 | 0.404 | 0.344 | 1.56 | 0.197 | 0.97 | 0.737 | 0.434 | 0.364
21 | ACTAGCAGGCCAAGGCTCACTCAAGATTAGTCCG | -0.393 | -0.377 | -0.331 | -0.701 | -0.95 | -0.271 | 0.588 | 0.682 | -0.134 | 0.168
22 | CGAACTAGGTCATTGGCAGGACAGTGAATAGTAA | 4.29 | 2.62 | 0.219 | 1.66 | -0.306 | 4.73 | 7.68 | 6.26 | 3.37 | 5.72
23 | CAAACTAGGTCACGAAAGGTCAATGTCGAATGAC | 7.08 | 7.86 | 6.57 | 7.03 | 1.87 | 6.73 | 10.3 | 8.29 | 6.83 | 8.33
24 | TCTTGTAGATGAAAGGTTAAGAAAGCCGAAGCCT | 1.26 | 1.83 | 0.275 | 1.67 | 0.361 | 3.62 | 5.98 | 6.86 | 6.79 | 7.44
25 | AGTCAAAGTTCAGGACGAGGTAACGTAAAGCACG | 3.82 | 3.74 | 0.999 | 1.93 | 0.286 | 3.46 | 4.47 | 4.95 | 2.17 | 3.94
26 | CCTTACGGGTCACGAGGTTATGGCACGACGAGCG | 6.57 | 4.39 | 0.195 | 3.8 | 0.148 | 5.94 | 7.08 | 6.31 | 3.46 | 5.31
27 | AATACAGGGTCACTAGGCCAGAATAGGTACGAAT | 6.2 | 5.06 | 1.04 | 4.11 | 1.02 | 5.95 | 7.89 | 6.5 | 2.7 | 5.33
28 | CATACTAGGTCAAGGTCAAAGTCGGTTTGTGCCA | 6.62 | 5.81 | 5.27 | 4.77 | 1.99 | 5.6 | 8.52 | 7.01 | 5.63 | 6.93
29 | CGTCCAGGGTCAGAGAGGTCAGTGAATGCCGAGT | 5.65 | 4.8 | 1.62 | 4.15 | -0.103 | 4.87 | 3.32 | 4.21 | 1.19 | 2.81
30 | CCTTACGGGTCACTCCAGGCTATAGCATCGGAGT | 4.45 | 5.59 | -0.324 | 2.91 | -0.145 | 4.07 | 2.95 | 3.31 | 0.716 | 1.9
31 | TAGCCTAGATCATTGGGCCAGTATAGTACGCATC | -0.685 | -0.948 | -0.567 | -0.649 | -0.658 | -0.513 | 0.37 | -0.537 | -0.101 | -0.125
32 | CAGACTAGGTCACAGAGGTCAAAGTCCGTGCGTA | 6.87 | 6.52 | 6.79 | 6.23 | 1.62 | 6.22 | 8.66 | 7.43 | 5.05 | 7.36
33 | GCATATAGGTAATGCAAGGTGAAAGTCCGATTGT | 0.366 | 1.83 | -0.0493 | 0.568 | -0.489 | 1.74 | 1.05 | 1.15 | 0.286 | 0.74
34 | AGTCAAAGTTCATGACGAGGTAACGTAAAGCACG | 6.67 | 6.13 | 2.96 | 3.45 | 0.691 | 5.01 | 6.45 | 6.59 | 3.58 | 5.63
35 | TCGAGTAGGTTATCAATGGGGCATTCAGCTTTCT | 0.264 | 1.14 | -0.501 | 1.05 | -0.428 | 0.979 | -0.105 | 0.76 | 1.03 | 0.852
36 | TCATATACGTAAATGCTAGGTGAAAGTCCGATCT | 0.742 | 0.449 | 0.327 | 0.861 | 0.278 | 0.771 | 0.633 | 2.14 | 3.51 | 2.66
37 | GCTGCTAGGCCAACTGATGGTCAGCTAAAGCTCG | -0.828 | -0.78 | -0.908 | -1.3 | -1.01 | -1.2 | -0.468 | -0.849 | -1.22 | -1.14
38 | ACTCGGAGGACAAAGGTCAAAGCTACGCCAGTGA | 6.13 | 5.86 | 4.17 | 5.35 | 1.64 | 6.23 | 8.63 | 7.42 | 6.79 | 8.13
